# Screening data deposited in PubChem by several laboratories.
# Hits are enriched below; roughly 2.2% of the tested compounds scored in any of these assays.
# Autophagy HCS: modulators of autophagy. hit rate 0.98% among 190,000. calls only at 10 µM (by protocol). MEF GFP-LC3 puncta imaging; test concentration mostly 10 µM;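 active = percentage of spot-positive cells more than 3 SD above its plate mean, without a fluorescence outlier flag or 80% toxicity; inconclusive = no clear call, values can overlap the other calls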;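 note: spot-positive cell cutoff set from DMSO-treated cells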
# Arbovirus inh: arbovirus infection inhibition; arbovirus infection cell-based antiviral screen; inhibition, % at 10 µM; hit rate 0.37% among 200,000; in the data active = inhibition above about 30%
# Redox H2O2 prof: compounds producing H2O2 with reducing agent – biochemical, NIH compound library profiling, artefact control for MLSCN library redox annotation, primary screen. DTT-dependent redox cycling H2O2, phenol red/HRP absorbance; 100% = 100 µM peroxide control, 0% = buffer. activation, % at 10 µM. hit rate 0.03% among 200,000. AID 878;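 active = activation of at least 50% relative to the plate's high and low controls in the primary single-dose screen; inactive = activation below 50%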;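 note: compound incubated with DTT at 0.8 mM final as the reducing agent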
# Insulin prom up: MIN6 insulin promoter up-regulation; MIN6 insulin promoter-GFP reporter, high-content imaging; hits give high values; hit rate 0.3% among 190,000; z-score at 5 µM;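 active = z-score above 3 at 5 µM with at least 500 cells counted in the well; inconclusive = wells under 500 cells, flagged as cytotoxic or low count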
# Efa HMGR inh: blocks class II HMG-CoA reductase of Enterococcus faecalis | purified E. faecalis HMGR, NADPH absorbance 340 nm kinetic | inhibition, % at 10 µM | hit rate 0.41% among 190,000 | AID 1066;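 active = inhibition above a set limit, the median over all tested compounds plus 3 SD, cut at about 9.5% in these data; inconclusive = no clear call, values can overlap the other calls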;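 note: enzyme runs in reverse so mevalonate oxidation gives rising NADPH absorbance; 0% = complete reaction with DMSO and 100% = background rate lacking mevalonate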
# p47phox inh: p47phox (human) inhibition; P14598; p47phox/p22phox peptide binding, fluorescence polarization, 2 h; inhibition, % at 24.7 µM; hit rate 0.53% among 220,000; AID 1274;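 active = inhibition above about 30%, limit read from the data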;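 note: 0% = p47phox with labelled peptide and 100% = labelled peptide alone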
# Target sequence (P14598 whole entry, looked up): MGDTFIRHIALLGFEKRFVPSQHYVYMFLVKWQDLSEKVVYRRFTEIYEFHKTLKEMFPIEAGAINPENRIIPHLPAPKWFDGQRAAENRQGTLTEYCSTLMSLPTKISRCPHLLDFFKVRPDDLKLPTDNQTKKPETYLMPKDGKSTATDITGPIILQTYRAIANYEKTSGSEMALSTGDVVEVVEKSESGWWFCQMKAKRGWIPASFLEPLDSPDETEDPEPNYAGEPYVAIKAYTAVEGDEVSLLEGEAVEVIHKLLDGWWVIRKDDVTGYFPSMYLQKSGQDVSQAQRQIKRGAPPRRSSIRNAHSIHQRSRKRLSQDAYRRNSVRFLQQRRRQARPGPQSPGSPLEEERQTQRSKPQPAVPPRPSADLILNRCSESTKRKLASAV
# Numbers without * were called inactive; i = inactive; u = inconclusive; x = no result given; + = active, no number.
SMILES,Autophagy HCS,Arbovirus inh,Redox H2O2 prof,Insulin prom up,Efa HMGR inh,p47phox inh
Cc1nn(Cc2ccccc2)c(Cl)c1/C=C/C(=O)OC(C(=O)NC(N)=O)C(C)C (centres undefined),i,-8,0,-0.91,1,-7
CCc1nnc(NS(=O)(=O)c2ccc(N/C=C\C(=O)c3ccc4ccccc4c3)cc2)s1,i,34*,0,-0.32,2,-20
COc1cc(CCC(=O)Nc2cc(C)cc(C)c2)cc(OC)c1OC,i,17,0,0.99,2,-8
CCOC(=O)c1cc(-c2ccccc2)n(CC(=O)NC(C)(C)C)c1C,i,13,-1,-0.34,6,-2
COc1ccc(S(=O)(=O)N2CCC[C@H]2C(=O)NCc2ccc(Cl)cc2)cc1,x,x,x,0.35,x,0
Cn1nc(-c2ccc(Cl)cc2)cc1NC(=O)CCCC(=O)O,x,x,x,x,x,8
CCOC(=O)C(=O)/C(=C\N(C)C)c1onc(-c2c(F)cccc2Cl)c1C(=O)OC,i,-7,1,-0.07,-1,-15
COC(=O)c1ccc([N+](=O)[O-])cc1N1C(=O)C2C3CCC(C3)C2C1=O (centres undefined),i,-2,0,-0.37,-1,5
CCOC(=O)Cc1nnc(NC(=O)c2ccccc2OCC)s1,i,78*,-1,x,-3,0
Cc1cc(/C=C2/C(=N)N3C(=NC2=O)SN=C3S(C)(=O)=O)c(C)n1-c1ccc(F)cc1,i,37*,0,-0.66,-1,-28
Cc1cccn2c(=O)c3cc(C#N)c(=NC(=O)c4ccccc4)n(Cc4ccco4)c3nc12,x,5,x,x,x,x
O=c1c2ccccc2nnn1CSc1ccc2ccccc2n1,i,17,0,0.12,-5,-3
COc1cccc2cc(-c3nc(-c4cccs4)cs3)c(=O)oc12,i,-10,0,-0.23,-3,-35
O=C(COC(=O)c1ccccn1)Nc1cccc(Cl)c1,i,-1,-1,0.07,1,36*
CCCCc1ccc(-c2nc(-c3ccncc3)no2)cc1,i,5,-1,-0.13,2,62*
N#Cc1ccc(-c2cccnc2)nc1SCC(=O)c1ccccc1,x,x,x,2.1,x,-16
CCOC(=O)c1c(CSC(=N)N)n(C)c2cc(Br)c(OC(C)=O)cc12,x,x,x,-0.33,x,-11
CC(=O)Nc1ccc2c(COC(=O)[C@H](C)N3C(=O)C4CCCCC4C3=O)cc(=O)oc2c1 (some centres undefined),x,x,x,0.15,x,-4
Cc1ccc(C=Nc2ccccc2C(N)=O)cc1,+,-14,1,0.24,0,-4
Cc1nc(NC(=O)c2ccc(Cl)cc2)sc1-c1csc(Nc2cccc(F)c2)n1,i,-22,2,-1.9,-3,158*
Nc1c(C(=O)NCCN2CCOCC2)c2nc3ccccc3nc2n1-c1ccc2c(c1)OCO2,+,-4,0,0.45,-5,-13
COC(=O)c1ccc(NC(=O)c2ccccc2NS(C)(=O)=O)cc1,i,52*,3,0.82,-4,-3
CC(/C=N/NC(=O)c1cc(-c2ccncc2)nc2ccccc12)=C\c1ccco1,+,-4,1,x,-1,-25
COc1ccc(C(=O)Nc2ccc3oc(-c4cccc(Cl)c4)cc(=O)c3c2O)cc1,x,x,x,1,x,20
COc1ccccc1/C=C/C(=O)NNC(=O)c1cccs1,i,-7,0,0,-2,-9
SMILES,Autophagy HCS,Arbovirus inh,Redox H2O2 prof,Insulin prom up,Efa HMGR inh,p47phox inh
O=C(COc1ccc(Cl)cc1)Nc1ncc([N+](=O)[O-])s1,i,30*,-2,-0.63,-1,0
O=C(Nc1ccc(N2CCCCC2)cc1)c1cccnc1,i,-2,1,3.4*,-1,-1
CCN(CC)Cc1c(C(=O)N2CCc3ccccc3C2)nc2ccc(Cl)cn12,i,3,-1,-0.02,17*,-17
CCCCOC(=O)c1ccc(NC(=O)C(=O)NCCN(C)C)cc1,x,x,x,-0.29,x,-11
O=C(CSc1nnc(NC(=O)c2c(F)cccc2F)s1)Nc1ccc(F)cc1,i,37*,0,-0.25,7,-10
O=C1CC(c2cccc([N+](=O)[O-])c2)c2ccc3ccccc3c2N1 (centres undefined),i,36*,-5,-0.87,-5,-12
CC(C)C(=O)Nc1ccc2c(c1)C(=O)NC2=O,i,3,-1,0.17,-1,-1
CCOC(=O)c1c(NC(=O)CSc2nc(C)cc(C)c2C#N)sc(C(C)=O)c1C,+,-5,0,-0.95,-5,10
CCOc1ccccc1NC(=O)c1c(Br)cnn1C,i,-12,-1,0.29,-4,38*
COc1ccc2nc(N=Nc3ccc(N(C)C)cc3)sc2c1,i,-3,-7,x,-4,27
Cn1c(SCC(=O)Nc2nccs2)nnc1-c1ccncc1,i,2,-1,0.93,2,-14
CCOC(=O)C1=C(COc2ccc(F)cc2Cl)NC(=O)NC1c1cc(C)ccc1C (centres undefined),i,-7,-3,0.08,24*,6
CN1\C(=C/C=C/C=C/C=[N+](C)C)C(C)(C)c2ccccc21,+,-8,-1,u,0,-228
O=C(Nc1nnc(-c2ccccc2)o1)Nc1ccc(F)cc1F,i,4,0,-0.39,3,-18
Nc1c(C(O)(C(F)(F)F)C(F)(F)F)cc(C(O)(C(F)(F)F)C(F)(F)F)c2ccccc12,i,-22,2,x,-1,-2
O=C(O)C1CCCCC1C(=O)NCc1cn2ccccc2n1 (centres undefined),i,1,-3,-0.01,0,36*
CCN(CC)S(=O)(=O)c1ccc(Cl)c(NC(=O)COc2ccc3c(C)cc(=O)oc3c2)c1,i,-8,0,0.22,-7,4
CCn1ncc(Br)c1C(=O)Nc1ccccc1OC,i,-2,0,-0.3,-4,2
O=C(O)c1ccc(Cl)c2c1C1C=CCC1C(c1ccccn1)N2 (centres undefined),i,10,-1,0.71,5,40*
CC(C)OC(=O)CC1C(=O)NCCN1C(=S)NC(=O)c1cccs1 (centres undefined),i,1,0,-0.38,-3,3
CCOC(=O)c1c(C)[nH]c(C2=NNC(=NC3CC3)SC2)c1C,i,-13,-2,0.69,2,-14
O=C(OCCN1C(=O)c2cccc3c(N4CCOCC4)ccc(c23)C1=O)c1ccc(Cl)cc1Cl,+,9,3,x,0,-91
Cc1nc(Nc2nc3ccccc3o2)nc2c1CCC2,i,-6,3,0.42,-16,-7
CCOC(=O)C1(Cc2ccccc2)CCN(Cc2cccc3c2OCO3)CC1,+,9,0,-0.38,-10,-1
Cc1ccc(C(=O)Nc2ccccc2-c2ccccc2)o1,i,-5,0,1.1,-6,-7
CC(C)Cn1c(N)c(C(=O)COC(=O)c2cc(C(F)(F)F)nc3c(C(F)(F)F)cccc23)c(=O)n(C)c1=O,i,13,0,-0.37,-8,-30
